Experimental data published in the supplement of paper PMC10127200.
Counter-ions that a name gives are not always drawn.

How the values were obtained:
Assay in all cases: Euclidean distance of Cell Painting phenotypic profile (signed KS, 77 features) to DMSO centroid (dimensionless distance); 5 or 10 uM (library dependent); higher = stronger phenotypic change vs DMSO (phenoactivity)
Settings in all cases: 48 h
786-O = tested on: 786-O
In short: (§1)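 Phenoactivity is defined as the Euclidean distance from a compound profile to the median vehicle profile. Each profile comprised 77 Harmony features, scored as signed Kolmogorov-Smirnov statistics versus same-plate vehicle wells, then plate-position corrected, correlation-weighted and replicate-averaged at the top dose. Five cancer lines and one healthy fibroblast line were exposed to library compounds for 48 h at 10 or 5 uM (0.1% DMSO final).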

A549 = tested on: A549
In short: as §1

DU145 = tested on: DU145
In short: as §1

FB = tested on: FB
In short: as §1

HEPG2 = tested on: HEPG2
In short: as §1

OVCAR4 = tested on: OVCAR4
In short: as §1

Compound	Euclidean distance (786-O)	Euclidean distance (A549)	Euclidean distance (DU145)	Euclidean distance (FB)	Euclidean distance (HEPG2)	Euclidean distance (OVCAR4)
N#Cc1ccnc(N2C(=O)CC[C@H]2C(=O)N(c2cncc(F)c2)[C@H](C(=O)NC2CC(F)(F)C2)c2ccccc2Cl)c1 [Ivosidenib (AG-120)]	0.973	0.609	1.95	1.1	0.986	1.55
Cc1cccc(C)c1OCC(C)N (stereo not drawn) [Mexiletine HCl]	0.988	0.742	0.639	1.07	0.966	0.836
CCCCCCCCCCCCCCCCCC(=O)O [Stearic acid]	1.24	1.11	0.794	1.08	0.463	0.768
Nc1ccc(-c2ccc3ncc4ccc(=O)n(-c5cccc(C(F)(F)F)c5)c4c3c2)cn1 [Torin 2]	5.09	3.59	1.08	1.45	1.26	2.88
O=C(O)Cc1ccc(-c2ccccc2)cc1 [4-Biphenylacetic acid]	1.14	1.09	1.65	1.66	0.638	1.62
CCN(CC)CC#CCOC(=O)C(O)(c1ccccc1)C1CCCCC1 (stereo not drawn) [Oxybutynin]	0.749	0.615	1.19	0.788	1.25	0.913
CC(C)Cc1ccc(C(C)C(=O)O)cc1 (stereo not drawn) [Ibuprofen Lysine]	1.27	0.944	1.68	0.93	1.17	1.07
CC(C)NNC(=O)c1ccncc1 [Iproniazid]	1.02	0.606	0.811	1.08	0.379	1.18
CC(=O)O[C@]1(C(C)=O)CC[C@H]2[C@@H]3C=C(Cl)C4=CC(=O)[C@@H]5C[C@@H]5[C@]4(C)[C@H]3CC[C@@]21C [Cyproterone Acetate]	1.3	0.841	0.95	0.862	1.95	0.974
COc1cc2nccc(Oc3ccc(NC(=O)C4(C(=O)Nc5ccc(F)cc5)CC4)cc3)c2cc1OC	2.21	2.82	1.36	3.32	2.4	3.08
OCc1ccc(Cl)cc1Cl [2.4-dichlorobenzyl alcohol]	0.68	0.36	1.13	0.663	0.329	1.56
Nc1cc(C(F)(F)F)c(-c2nc(N3CCOCC3)nc(N3CCOCC3)n2)cn1 [Bimiralisib (PQR309)]	2.95	2.83	1.83	4.83	2.44	2.86
CCCN1CCCC[C@H]1C(=O)Nc1c(C)cccc1C [Ropivacaine HCl]	0.76	0.477	0.895	0.646	0.469	1.39
CC1CNc2c(cccc2S(=O)(=O)N[C@@H](CCCNC(=N)N)C(=O)N2CC[C@@H](C)C[C@@H]2C(=O)O)C1 (stereo partly drawn) [Argatroban]	0.618	0.352	0.62	0.896	0.99	0.903
CC1(C)O[C@@H]2[C@@H](CO[C@@]3(COS(N)(=O)=O)OC(C)(C)O[C@@H]23)O1 [Topiramate]	1.24	1.07	0.829	0.965	0.72	0.977
Cc1c(F)cc(C(=O)NC2CC2)cc1-c1ccc(C(=O)NCC(C)(C)C)cn1	1.17	0.619	1.23	0.572	0.761	1.09
Oc1c(Cl)cc(Cl)c2cccnc12 [Chloroxine]	2.07	2.64	1.54	1.48	2.06	2.02

Compound	Euclidean distance (786-O)	Euclidean distance (A549)	Euclidean distance (DU145)	Euclidean distance (FB)	Euclidean distance (HEPG2)	Euclidean distance (OVCAR4)
CO/N=C(\C(=O)N[C@@H]1C(=O)N2C(C(=O)O)=C(CSC(=O)c3ccco3)CS[C@H]12)c1csc(N)n1 [Ceftiofur]	0.442	0.362	0.719	0.698	1.81	1.07
CN1CCN(C(=O)c2cc3cc(Cl)ccc3[nH]2)CC1	1.14	0.827	0.611	0.998	0.507	1.17
CO/N=C(\C(=O)N[C@@H]1C(=O)N2C(C(=O)O)=C(COC(N)=O)CS[C@H]12)c1ccco1 [Cefuroxime sodium]	0.996	0.519	0.747	0.81	1.48	1.04
C[n+]1ccccc1/C=N/O [Pralidoxime chloride]	1.41	0.85	1.53	1.2	0.755	1.08
CCCOc1ccc(S(=O)(=O)NCCC2CCCN2C)cc1-c1nc2c(CCC)nn(C)c2c(=O)[nH]1 (stereo not drawn) [Udenafil]	1.13	1.12	1.49	1.77	1.61	1.41
CC(=O)OC[C@H]1O[C@@H]([S-])[C@H](OC(C)=O)[C@@H](OC(C)=O)[C@@H]1OC(C)=O.CCP(CC)CC.[Au+] [Auranofin]	5.67	4.89	6.36	6.74	3.39	5.08
C[C@@H](c1ncncc1F)[C@](O)(Cn1cncn1)c1ccc(F)cc1F [Voriconazole]	1.9	1.17	0.9	1.01	0.988	1.25
CC(C)Cc1ccc([C@@H](C)C(=O)NS(C)(=O)=O)cc1 [Reparixin (Repertaxin)]	1.16	0.942	0.933	1.09	1.25	1.04
N=C(N)c1ccc(N=NNc2ccc(C(=N)N)cc2)cc1 [Diminazene Aceturate]	1.25	1.11	1.1	0.72	2.06	0.868
CCCCc1nc2cc(/C=C/C(=O)NO)ccc2n1CCN(CC)CC [Pracinostat (SB939)]	2.82	4.04	3.89	4.08	3.78	3.46
N#Cc1cnc(Nc2cc(NC[C@H]3CNCCO3)c(C(F)(F)F)cn2)cn1	3.22	2.16	2.89	3.11	2.5	1.99
COC(=O)C1=C(C)NC(C)=C(C(=O)OC(C)(C)CN(C)CCC(c2ccccc2)c2ccccc2)C1c1cccc([N+](=O)[O-])c1 (stereo not drawn) [Lercanidipine]	1.59	2.38	1.1	1.31	1.5	2.02
Cc1cnc(NC(=O)Nc2cc(Br)c(C)cc2OC[C@@H]2CNCCO2)cn1	2.52	1.52	1.04	1.52	2.15	3.62
N=C(N)NC(=N)NCCc1ccccc1 [Phenformin HCl]	1.03	1.71	1.14	1.15	1.56	0.844
CC[N+](CC)(CC)CC [Tetraethylammonium bromide]	1.58	0.816	0.857	0.968	1.11	0.715
Cc1cc(O)cc(C)c1Cl [Chloroxylenol]	0.814	0.825	1.13	0.9	0.668	0.718
